Inhibition data for 40 compounds are collected here from ChEMBL document CHEMBL1157539, “Thousands of chemical starting points for antimalarial lead identification” (Nature, 2010).

In one experiment the test system is Plasmodium falciparum. The experiment can be described thus: GSK_TCMDC: Inhibition of Plasmodium falciparum Dd2 in whole red blood cells, using parasite LDH activity as an index of growth. Test compounds present at 2uM. The experiment is classed as functional.
`COc1ccc(NC(=O)C2c3ccccc3C(=O)N(CC(C)C)C2c2cccs2)cc1OC` (stereo unspecified) had an Inhibition of 98%.
As to `Cl.OC(c1cccc(OCc2ccccc2)c1)C1CN(CCc2ccccc2)CCC1(O)c1ccccc1` (stereo unspecified), the Inhibition is recorded as 98%.
The compound `Cc1cnc(NCCc2ccc(F)cc2)nc1N[C@@H](CC(C)C)C(=O)Nc1ccccc1.O=C(O)C(F)(F)F` had an Inhibition of 29%.
The same measure, in the same setting: then `CCOc1ccc2c(c1)C(C)(c1ccc3c(c1)C(C)CC(C)(C)N3)CC(C)(C)N2` (stereo unspecified), with 3%.
On the same count and under the same terms, then `COc1ccc(Nc2ncc(OC)c(Nc3ccccc3C(N)=O)n2)cc1N1CCN(C)CC1.O=CO`, with 96%; and `Cc1ccc2[nH]ncc2c1N(CC1CCCCC1)c1ccnc(Nc2ccc(OCC(O)CN3CC=CCC3)cc2)n1.O=CO` (stereo unspecified), with 79%.
`O=C(/C=C/c1ccc(Cl)c(Cl)c1)NCCCCCCN1CCCN(C(=O)Nc2ccc(Cl)c(C(F)(F)F)c2)CC1` returned an Inhibition of 24%.
In turn, `O=C(NCc1ccccc1[S+]([O-])c1ccccc1CO)C(F)(F)F` (stereo unspecified) yielded an Inhibition of 2%.
Turning to `C(=N\Nc1nccc2sc(-c3cccnc3)cc12)/c1cccnc1`, the Inhibition is 54%.
For the compound `O=C(Nc1cccc(-c2cccc(-c3nc4cc(C(F)(F)F)ccc4[nH]3)c2)c1)c1ccc(=O)[nH]n1`, the Inhibition is 26%.
Take `COc1ccc(Nc2nccc(N3CCC(NC(=O)Nc4cccc(OC)c4)C3)n2)cc1` (stereo unspecified): the Inhibition turned out to be 48%.
Regarding `CS(=O)(=O)c1ccc(CCNCc2ccc(-c3ccc(CN(C(=O)C4CC(=O)c5ccccc54)C4CCN(Cc5ccccc5)CC4)cc3)nc2)cc1.O=C(O)C(F)(F)F` (stereo unspecified), the Inhibition is listed as 49%.
As for `COc1ccc2nccc([C@@H](O)CN3CCC(NC(=O)/C=C/c4cc([N+](=O)[O-])ccc4OC)CC3)c2c1`, the Inhibition stood at 76%.
For `FC(F)(F)c1cccc(CNCC2CCN(Cc3ccc4c(c3)OCO4)CC2)c1.O=C(O)C(F)(F)F`, the Inhibition was found to be 19%.
In the case of `COc1cccc(C(=O)NCc2cccs2)c1Oc1ccccc1`, the Inhibition is listed as 4%.
Same read-out and setting: then `CN(C(=O)NCCc1ccccc1)C1CCN(CCCCCNC(=O)/C=C/c2ccc(Cl)c(Cl)c2)CC1`, with 11%.
With `Cc1c(CCC#N)c(NCc2ccccc2)n2c(nc3ccccc32)c1C#N`, the Inhibition is reported as 99%.
`CC(C)C[C@H](NC(=O)c1cc2ccccc2s1)C(=O)N[C@H]1CCN(Cc2ccc(I)c(OC3CCN(C)C3)c2)C1.O=C(O)C(F)(F)F` (stereo partly specified) came in with an Inhibition of 95%.
`CC(=O)c1cccc2[nH]c(C(=O)NC3CCC(CCN4CCc5ccc(C#N)cc5C4)CC3)cc12.Cl` (stereo unspecified) had an Inhibition of 0%.
The compound `Cc1ccc(-n2cc(CNCCc3nc(C)c[nH]3)c(-c3ccc(F)cc3)n2)cc1` yielded an Inhibition of 12%.
`CC(C)CNCc1cccc(-c2cccc(CN(CCCN3CCN(C)CC3)C(=O)Nc3ccccc3)c2)c1.O=C(O)C(F)(F)F` displayed an Inhibition of 76%.
Compound `COc1ccccc1NC(=S)N/N=C/c1ccc(O)cc1O` showed an Inhibition of 80%.
Compound `Cc1cccc(CN2CCCN(Cc3cccc(C(=O)Nc4ccc(C(C)(C)C)cc4)c3)CC2)c1.O=C(O)C(F)(F)F` displayed an Inhibition of 40%.
Take `Cc1cccc2nc(-c3ccc(-c4cccc(CN5CCCC(O)C5)c4)s3)[nH]c12.O=C(O)C(F)(F)F` (stereo unspecified): the Inhibition was 18%.
With `CCN(CC)C(=O)C1CCCN(c2cc(C)nc(Nc3ccc(Cl)cc3)n2)C1` (stereo unspecified), the Inhibition was 64%.
The compound `CN(C)Cc1cccc(-c2cnc(N)c(-c3nc4cc(S(C)(=O)=O)ccc4[nH]3)c2)c1.O=C(O)C(F)(F)F` yielded an Inhibition of 61%.
Compound `Cl.Nc1ncc(Cc2cc(Cl)c(N)c3ncccc23)c(N)n1` displayed an Inhibition of 95%.
As to `CC1=C(C(=O)Nc2cc3cn[nH]c3cc2F)C(c2cccc(O)c2F)CC(=O)N1` (stereo unspecified), the Inhibition is 98%.
On to `Clc1ccc(CNc2nc(NCCc3c[nH]cn3)nc(N3CCCC4CCCCC43)n2)cc1` (stereo unspecified), for which the Inhibition was found to be 100%.
Still for that read-out and setting: for `CC(=O)Nc1ccc(S(=O)(=O)N(Cc2cccc(Oc3ccccc3)c2)C2CCN(C/C=C(\C)CCC=C(C)C)CC2)cc1` the value was 99%.
`CCN(CCCN1CCCCC1)c1cc(C)nc(Nc2cccc(OC(F)(F)F)c2)n1.O=C(O)C(F)(F)F` gave an Inhibition of 99%.

A further experiment has as its system HepG2. The experiment can be described thus: GSK_TCMDC: Percent inhibition of human HepG2 cell line. Test compounds present at 10uM. The experiment is classed as functional.
In turn, `CS(=O)(=O)n1c(CN2CCN(c3ncc(C(F)(F)F)cc3Cl)CC2)nc2ccccc21` yielded an Inhibition of 0%.
`Br.C=CCNC(CCCCC)c1ccc(OCCOc2ccc(C(CCCCC)NCC=C)cc2)cc1` (stereo unspecified) returned an Inhibition of 100%.
The same measure, in the same setting: then `CCN(CC)CCCN(C(=O)Nc1c(Cl)cncc1Cl)c1nc(-c2ccc(F)cc2)cs1`, with 37%; and `CC(C)(C)NCc1cc(Nc2ccnc3cc(Cl)ccc23)ccc1F`, with 21%.
Take `Cc1cc2c(cc1C(F)(F)F)N(C(=O)Nc1cc(OCCN(C(C)C)C(C)C)cc(C(F)(F)F)c1)CC2.Cl`: the Inhibition is 42%.
On to `CN1CCC(c2c[nH]c3ccc(NC(=O)Nc4ccc(-c5ccncc5)c(Cl)c4Cl)cc23)CC1`, for which the Inhibition is listed as 27%.
Same read-out and setting: then `Cc1cc(NCC2CCN(CC3CCCCC3)C2)nc(Nc2ccc(Cl)cc2)n1` (stereo unspecified), with 2%; and `O=C(Nc1ccc(Br)cc1)N(CCN1CCOCC1)CC(O)COc1ccc(Cl)c(F)c1.O=C(O)C(F)(F)F` (stereo unspecified), with 3%; and `Cc1ccc(CNC(=O)[C@H](Cc2ccccc2)Nc2cc(C)nc(NCCc3ccc(F)cc3)n2)cc1.O=C(O)C(F)(F)F`, with 10%.
The compound `COc1ccc(NC(=O)C2c3ccccc3C(=O)N(CC(C)C)C2c2cccs2)cc1OC` (stereo unspecified) came in with an Inhibition of 6%.
The compound `Cl.OC(c1cccc(OCc2ccccc2)c1)C1CN(CCc2ccccc2)CCC1(O)c1ccccc1` (stereo unspecified) came in with an Inhibition of 7%.
`Cc1cnc(NCCc2ccc(F)cc2)nc1N[C@@H](CC(C)C)C(=O)Nc1ccccc1.O=C(O)C(F)(F)F`: the Inhibition was 19%.
As for `CCOc1ccc2c(c1)C(C)(c1ccc3c(c1)C(C)CC(C)(C)N3)CC(C)(C)N2` (stereo unspecified), the Inhibition came out at 5%.
On the same count and under the same terms, then `COc1ccc(Nc2ncc(OC)c(Nc3ccccc3C(N)=O)n2)cc1N1CCN(C)CC1.O=CO`, with 63%; and `Cc1ccc2[nH]ncc2c1N(CC1CCCCC1)c1ccnc(Nc2ccc(OCC(O)CN3CC=CCC3)cc2)n1.O=CO` (stereo unspecified), with 29%; and `O=C(/C=C/c1ccc(Cl)c(Cl)c1)NCCCCCCN1CCCN(C(=O)Nc2ccc(Cl)c(C(F)(F)F)c2)CC1`, with 25%.
`O=C(NCc1ccccc1[S+]([O-])c1ccccc1CO)C(F)(F)F` (stereo unspecified): the Inhibition worked out at 50%.
On to `C(=N\Nc1nccc2sc(-c3cccnc3)cc12)/c1cccnc1`, for which the Inhibition amounted to 5%.
Compound `O=C(Nc1cccc(-c2cccc(-c3nc4cc(C(F)(F)F)ccc4[nH]3)c2)c1)c1ccc(=O)[nH]n1` yielded an Inhibition of 63%.
Still for that read-out and setting: for `COc1ccc(Nc2nccc(N3CCC(NC(=O)Nc4cccc(OC)c4)C3)n2)cc1` (stereo unspecified) the value was 23%; for `CS(=O)(=O)c1ccc(CCNCc2ccc(-c3ccc(CN(C(=O)C4CC(=O)c5ccccc54)C4CCN(Cc5ccccc5)CC4)cc3)nc2)cc1.O=C(O)C(F)(F)F` (stereo unspecified), 9%; for `COc1ccc2nccc([C@@H](O)CN3CCC(NC(=O)/C=C/c4cc([N+](=O)[O-])ccc4OC)CC3)c2c1`, 12%.
`FC(F)(F)c1cccc(CNCC2CCN(Cc3ccc4c(c3)OCO4)CC2)c1.O=C(O)C(F)(F)F` displayed an Inhibition of 21%.
Take `COc1cccc(C(=O)NCc2cccs2)c1Oc1ccccc1`: the Inhibition is reported as 0%.
Turning to `CN(C(=O)NCCc1ccccc1)C1CCN(CCCCCNC(=O)/C=C/c2ccc(Cl)c(Cl)c2)CC1`, the Inhibition was 43%.
`Cc1c(CCC#N)c(NCc2ccccc2)n2c(nc3ccccc32)c1C#N` displayed an Inhibition of 16%.
`CC(C)C[C@H](NC(=O)c1cc2ccccc2s1)C(=O)N[C@H]1CCN(Cc2ccc(I)c(OC3CCN(C)C3)c2)C1.O=C(O)C(F)(F)F` (stereo partly specified) displayed an Inhibition of 99%.
Compound `CC(=O)c1cccc2[nH]c(C(=O)NC3CCC(CCN4CCc5ccc(C#N)cc5C4)CC3)cc12.Cl` (stereo unspecified) came in with an Inhibition of 12%.
Same read-out and setting: for `Cc1ccc(-n2cc(CNCCc3nc(C)c[nH]3)c(-c3ccc(F)cc3)n2)cc1` the value was 15%; for `CC(C)CNCc1cccc(-c2cccc(CN(CCCN3CCN(C)CC3)C(=O)Nc3ccccc3)c2)c1.O=C(O)C(F)(F)F`, 25%.
For the compound `COc1ccccc1NC(=S)N/N=C/c1ccc(O)cc1O`, the Inhibition amounted to 35%.
On the same count and under the same terms, then `Cc1cccc(CN2CCCN(Cc3cccc(C(=O)Nc4ccc(C(C)(C)C)cc4)c3)CC2)c1.O=C(O)C(F)(F)F`, with 98%; and `Cc1cccc2nc(-c3ccc(-c4cccc(CN5CCCC(O)C5)c4)s3)[nH]c12.O=C(O)C(F)(F)F` (stereo unspecified), with 13%.
`CCN(CC)C(=O)C1CCCN(c2cc(C)nc(Nc3ccc(Cl)cc3)n2)C1` (stereo unspecified) came in with an Inhibition of 13%.
The compound `CN(C)Cc1cccc(-c2cnc(N)c(-c3nc4cc(S(C)(=O)=O)ccc4[nH]3)c2)c1.O=C(O)C(F)(F)F` yielded an Inhibition of 27%.
`Cl.Nc1ncc(Cc2cc(Cl)c(N)c3ncccc23)c(N)n1`: the Inhibition stood at 5%.
With `CC1=C(C(=O)Nc2cc3cn[nH]c3cc2F)C(c2cccc(O)c2F)CC(=O)N1` (stereo unspecified), the Inhibition is reported as 1%.
Same read-out and setting: for `Clc1ccc(CNc2nc(NCCc3c[nH]cn3)nc(N3CCCC4CCCCC43)n2)cc1` (stereo unspecified) the value was 10%.
On the same count and under the same terms, for `CC(=O)Nc1ccc(S(=O)(=O)N(Cc2cccc(Oc3ccccc3)c2)C2CCN(C/C=C(\C)CCC=C(C)C)CC2)cc1` the value was 22%.
Still for that read-out and setting: for `CCN(CCCN1CCCCC1)c1cc(C)nc(Nc2cccc(OC(F)(F)F)c2)n1.O=C(O)C(F)(F)F` the value was 32%.
